Screening results as filed in PubChem.
Hits are enriched below; roughly 0.52% of the tested compounds scored in any of these assays.
CatB mixtures – cathepsin B inhibitors from pooled compounds, primary screen, biochemical, compound mixtures, AMC fluorescence; inhibition, %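 (ten-compound pools at 5 µM per compound and 50 µM total)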; Purified cathepsin B, AMC dipeptide fluorescence; AID 488, 2006; hit rate 0.06% among 62,000; P07858; in the data active = inhibition above about 22%, passing the limit was not always enough;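 note: 0% = enzyme without compound and 100% = no enzyme blank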
mHtt clearance – clearance of mutant huntingtin inclusions, primary screen, imaging, HeLa Exon1htt(103Q)mCFP, confocal imaging. aggregate imaging; zero = plate's median compound well. inhibition, % at 1.5 µM. hit rate 0.42% among 47,000;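 active = inhibition of aggregate fluorescence above about 70%, also judged a hit by eye on the cell image, limit read from the data, passing the limit was not always enough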;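 note: cells exposed to compound for three days before fixation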
CatL inh – inhibitors of human cathepsin L, biochemical; Procathepsin L (Homo sapiens), P07711; purified cathepsin L, fluorogenic substrate, fluorescence; inhibition, %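 (tested at 10 µM)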; hit rate 0.17% among 58,000; in the data active = inhibition above about 45%;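 note: 0% = enzyme with no compound and 100% = no enzyme blank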
CatS inh – inhibitors of human cathepsin S, biochemical, compound mixtures; recombinant cathepsin S, AMC dipeptide fluorescence, pooled mixtures; P25774; inhibition, %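 (tested at 5 µM per compound within 10-compound mixtures)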; hit rate 0.06% among 62,000; AID 501, 2006; in the data active = inhibition above about 32%, passing the limit was not always enough;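 note: 0% = enzyme without compound and 100% = blank without enzyme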
Target sequence (P25774 115-331 limits assumed): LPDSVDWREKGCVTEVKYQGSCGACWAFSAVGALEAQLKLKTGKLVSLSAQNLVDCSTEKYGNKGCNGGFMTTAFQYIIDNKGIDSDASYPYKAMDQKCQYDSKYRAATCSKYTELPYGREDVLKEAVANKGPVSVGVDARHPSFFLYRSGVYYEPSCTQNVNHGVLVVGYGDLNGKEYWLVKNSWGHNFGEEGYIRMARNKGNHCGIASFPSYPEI
CatB inh – human cathepsin B inhibitors, primary screen, biochemical, fluorogenic substrate; purified cathepsin B, fluorescence; inhibition, %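 (tested at 10 µM)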; hit rate 0.1% among 63,000; AID 453, 2006; in the data active = inhibition above about 21%;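 note: 0% = enzyme with no compound and 100% = no enzyme blank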
* marks the source's active call; other numbers are inactive results.

`CCn1nc(-c2ccccc2)nc2c(=O)n(C)c(=O)nc1-2` gave CatB mixtures 47, CatL inh 85* and CatB inh 76*.
For Cc1nnc(SCc2nc3ccccc3c(=O)n2-c2ccccc2Cl)n1N the results were CatB mixtures 1, mHtt clearance 72*, CatS inh 7 and CatB inh 5.
For CCC1(c2ccccc2)C(=O)N(COC)C(=O)N(COC)C1=O the results were CatB mixtures 1, mHtt clearance -9, CatL inh -1, CatS inh -5 and CatB inh 2.
For CCSc1nnc([C@@H](N)Cc2c[nH]c3ccccc23)o1 the results were CatB mixtures -4, mHtt clearance 15, CatL inh -5, CatS inh 3 and CatB inh -2.
`Cc1cccc(NC(=O)CSc2nnc([C@@H](N)Cc3c[nH]c4ccccc34)o2)c1C` gave CatB mixtures 1, mHtt clearance -8, CatL inh 101*, CatS inh 10 and CatB inh 1.
`c1ccc(C2CC3CC(c4ccco4)N2O3)cc1` (centres undefined) gave CatB mixtures 4, mHtt clearance -14, CatL inh -5, CatS inh -3 and CatB inh 1.
Screening Cc1nonc1-c1nc(-c2nonc2N)n[nH]1 returned CatB mixtures 22*, mHtt clearance -32, CatL inh 23, CatS inh 20 and CatB inh 12.
`N[C@@H](Cc1c[nH]c2ccccc12)c1nnc(SCc2ccccc2F)o1` gave CatB mixtures -11, mHtt clearance 1, CatL inh 35, CatS inh -5 and CatB inh 3.
CN1C(=O)C(=Cc2ccccc2Oc2ccc(Cl)cc2)C(=O)N(C)C1=O was read as mHtt clearance 82*.
Screening CCOC(=O)c1cc2c(cn1)[nH]c1ccccc12 returned CatB mixtures 4, CatL inh -21, CatS inh -1 and CatB inh 9.
